Results published in ChEMBL document CHEMBL3988442, “University of Dundee, Small-Polar-MMV Screening Library” (2021).

target: T1, Aspartate--tRNA(Asp/Asn) ligase (Mycobacterium tuberculosis (strain ATCC 25618 / H37Rv)) (UniProt P9WFW3); assay: Assay for Asp RNA synthetase-1 from Mycobacterium tuberculosis; format: functional; design: scale not given: in the data most compounds retested in dose-response had high values; conditions: 30 µM
T1 sequence (whole entry): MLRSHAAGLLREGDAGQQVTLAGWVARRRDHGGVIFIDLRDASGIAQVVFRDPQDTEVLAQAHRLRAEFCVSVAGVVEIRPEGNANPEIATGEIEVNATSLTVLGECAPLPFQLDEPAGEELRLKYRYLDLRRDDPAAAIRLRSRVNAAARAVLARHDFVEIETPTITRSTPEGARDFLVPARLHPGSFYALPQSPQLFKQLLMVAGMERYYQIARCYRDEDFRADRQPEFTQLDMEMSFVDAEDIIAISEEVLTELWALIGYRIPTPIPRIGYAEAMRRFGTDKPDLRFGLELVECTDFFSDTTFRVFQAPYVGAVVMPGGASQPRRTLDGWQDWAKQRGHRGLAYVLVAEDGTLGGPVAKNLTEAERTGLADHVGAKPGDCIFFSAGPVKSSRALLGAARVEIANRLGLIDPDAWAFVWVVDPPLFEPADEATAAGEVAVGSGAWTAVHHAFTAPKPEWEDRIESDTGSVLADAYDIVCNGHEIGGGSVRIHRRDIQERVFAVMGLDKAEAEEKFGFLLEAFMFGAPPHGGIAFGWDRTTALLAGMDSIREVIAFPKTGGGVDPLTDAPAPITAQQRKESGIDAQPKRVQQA

Compound | Percent Effect
Cc1ccc(C(C)NC(=O)Cc2c(C)nc3c(c2C)c(=O)[nH]n3C)o1 (stereo not given) | 18.6%
Cc1cc(NC(=O)NCC(C)N2CCc3ccccc32)no1 (stereo not given) | 2.59%
CC(=O)NCC(=O)N1Cc2nccn2CC(CN2CCCC2)C1 (stereo not given) | -4.29%
CCc1nc(CN2CCCC(NCc3ncc(C(C)(C)C)o3)C2)no1 (stereo not given) | 5.85%
COc1ccccc1CN(C)C(=O)c1cc(CN2CCC(O)CC2)on1 | 3.59%
COc1ccc(C2CC(=O)Oc3cc(C)[nH]c(=O)c32)cc1 (stereo not given) | 0.232%
Cn1cc(C(=O)N2CCC(Cc3nccs3)CC2)cn1 | 2.4%
NC(=O)NCC(=O)N1C[C@H]2CC[C@@H]1CN(C1Cc3ccccc3C1)C2 | 6.33%
Cc1ccoc1C(=O)N1CCO[C@H]2[C@H](OCC3CCOCC3)CC[C@@H]21 | -4.72%
COc1ccc(C2C3=C(COC3=O)Nc3[nH]nc(C)c32)cc1OC (stereo not given) | -2.61%
COC(=O)c1ccc(N2CCN(CCC#N)C(C)C2)cc1 (stereo not given) | 2.13%
Cc1nn2cccnc2c1C(=O)N1CCCC(n2ccnc2)C1 (stereo not given) | 6.28%
Cc1cnn(CC2CCCN2C(=O)c2cccc(-n3cnnn3)c2)c1 (stereo not given) | -7.68%
N#Cc1ccc(N2CCN(C(=O)c3cc(C4CC4)[nH]n3)CC2)c(F)c1 | -6.09%
Cn1ccc(C(=O)N2CCN(CCc3ccccc3)CC2)cc1=O | -1.76%
CCS(=O)(=O)N1CC[C@]2(C[C@@H](OCC3CC3)CO2)C1 | -1.4%
c1cnc(-c2nc(CN3CCC(c4ccn[nH]4)CC3)cs2)nc1 | -0.495%
CC(C)c1nc(CN(C)C2CCN(CC(F)(F)F)C2)no1 (stereo not given) | 8.54%
Cc1occc1C(=O)N1CCCC2(CCN(CCN3CCCC3)C2=O)C1 (stereo not given) | 1.84%
COc1cccc(CCNC(=O)CN2CCCC2c2noc(C)n2)c1 (stereo not given) | -0.962%

Compound | Percent Effect
CC(=O)NC(C)c1ccc(OCC2CC2)c(F)c1 (stereo not given) | 0.15%
CCN1CC2(CC1=O)CN(Cc1cccs1)CCN(C(=O)C(C)C)C2 (stereo not given) | -0.746%
CN(Cc1nnc(C2CC2)n1C)C1CCN(CCc2cccs2)C1 (stereo not given) | 1.39%
Cc1ncsc1-c1nnc(C2CCN(CC3CCCCC3)CC2)o1 | -2.81%
Cc1n[nH]cc1C(=O)N1CCCC(n2nnc3cc(F)ccc32)C1 (stereo not given) | -7.43%
CCCN1CCN(C(=O)c2scnc2C)CC1 | -0.389%
O=C(NC1CC1)[C@@H]1CCO[C@@H]2CCN(C3CCOCC3)C[C@H]21 | 5.8%
N#Cc1ccc(NCCNc2ccc(C(F)(F)F)cn2)nc1 | -3.59%
COc1ccccc1C1CNC(=O)c2nc(-c3cnn(C)c3)[nH]c2C1 (stereo not given) | 1.33%
CCn1c(N)nc2cc(C(=O)NCCc3sccc3C)cnc21 | 2.47%
CCN(CC(=O)NC)S(=O)(=O)N1CCCCCC1 | 1.14%
Cc1cc(NC(=O)NCCc2cccs2)n(C)n1 | 1.39%
CCc1noc(CN2CCCC2c2noc(C3CC3)n2)n1 (stereo not given) | 0.459%
O=c1cc(CN2CCCC2)nc2n1CCCN(Cc1ccsc1)C2 | -4.85%
Cc1cc(C)n(CC2CCCN2CCS(=O)(=O)c2ccccc2)n1 (stereo not given) | -0.833%
CCOc1cc(C)nc(N2CCN(C(=O)c3ccc[nH]3)CC2)n1 | -0.0874%
O=C1NC2(CCN(C(=O)Cc3ccsc3)CC2)CC1c1ccncc1 (stereo not given) | 1.5%
COCC(NC(=O)c1cc[nH]n1)c1cccc(C(F)(F)F)c1 (stereo not given) | -7.45%
CCN(CC(=O)NC(C)C)S(=O)(=O)N1CCC(C)C1 (stereo not given) | 2.41%
CN1CCCC1c1cccc(Cc2ccccc2F)n1 (stereo not given) | -0.581%
